Structures are written as SMILES.

Assay [1] addresses T1, CDK3/cyclin E (Homo sapiens) (UniProt P24864+O96020+Q00526). The note with it: at 1 µM.
The target in assay [2] is T1, CDK3/cyclin E (Homo sapiens). The note with it: at 10 µM.
In assay [3] the target is T2, Cyclin-dependent kinase 5/CDK5 activator 1 (Homo sapiens) (UniProt Q00535+Q15078). The note with it: at 1 µM.
Assay [4] concerns the target T2, Cyclin-dependent kinase 5/CDK5 activator 1 (Homo sapiens). The note with it: at 10 µM.
For assay [5] the target is unchanged. The note with it: at 1 µM. The source holds these as a separate data set.
Assay [6] has the same target. The note with it: at 10 µM. This is another data set of the same source.
Assay [7] has as its target T3, CDK6/cyclin D3 (Homo sapiens) (UniProt P30281+Q00534). The note with it: at 1 µM.
Assay [8] addresses T4, Cyclin-dependent kinase 7/ cyclin H (Homo sapiens) (UniProt P51946+P50613). The note with it: at 1 µM.
Assay [9] concerns the target T4, Cyclin-dependent kinase 7/ cyclin H (Homo sapiens). The note with it: at 10 µM.
Assay [10] deals with T5, CDK9/cyclin T1 (Homo sapiens) (UniProt O60563+P50750). The note with it: at 1 µM.
The target in assay [11] is T5, CDK9/cyclin T1 (Homo sapiens). The note with it: at 10 µM.
Assay [12] addresses T6, Serine/threonine-protein kinase Chk1 (Homo sapiens) (UniProt O14757).
T6 sequence (whole entry): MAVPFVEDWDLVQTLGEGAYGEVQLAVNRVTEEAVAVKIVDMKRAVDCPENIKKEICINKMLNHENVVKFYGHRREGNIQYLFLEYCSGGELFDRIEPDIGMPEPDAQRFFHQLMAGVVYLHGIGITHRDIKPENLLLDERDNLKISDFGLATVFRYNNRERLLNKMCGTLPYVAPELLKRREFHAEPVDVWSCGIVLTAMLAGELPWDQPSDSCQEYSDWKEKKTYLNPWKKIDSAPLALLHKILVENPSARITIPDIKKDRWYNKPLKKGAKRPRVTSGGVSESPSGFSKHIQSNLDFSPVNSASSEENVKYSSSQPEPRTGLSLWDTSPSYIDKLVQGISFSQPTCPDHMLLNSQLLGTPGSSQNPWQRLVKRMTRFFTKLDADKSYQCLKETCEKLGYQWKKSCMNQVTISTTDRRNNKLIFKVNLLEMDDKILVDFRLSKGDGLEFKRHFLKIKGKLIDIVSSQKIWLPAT
The note with it: at 1 µM.

Assay [13] has as its target T6, Serine/threonine-protein kinase Chk1 (Homo sapiens). The note with it: at 10 µM.
Assay [14] addresses Serine/threonine-protein kinase Chk2 (Homo sapiens) (UniProt O96017). The note with it: at 1 µM.
Assay [15] shares this target. The note with it: at 10 µM.
For assay [16], the target named is Casein kinase I isoform gamma-1 (Homo sapiens) (UniProt Q9HCP0). The note with it: at 1 µM.
Casein kinase I isoform gamma-1 (Homo sapiens), sequence (Q9HCP0 whole entry, looked up, canonical isoform): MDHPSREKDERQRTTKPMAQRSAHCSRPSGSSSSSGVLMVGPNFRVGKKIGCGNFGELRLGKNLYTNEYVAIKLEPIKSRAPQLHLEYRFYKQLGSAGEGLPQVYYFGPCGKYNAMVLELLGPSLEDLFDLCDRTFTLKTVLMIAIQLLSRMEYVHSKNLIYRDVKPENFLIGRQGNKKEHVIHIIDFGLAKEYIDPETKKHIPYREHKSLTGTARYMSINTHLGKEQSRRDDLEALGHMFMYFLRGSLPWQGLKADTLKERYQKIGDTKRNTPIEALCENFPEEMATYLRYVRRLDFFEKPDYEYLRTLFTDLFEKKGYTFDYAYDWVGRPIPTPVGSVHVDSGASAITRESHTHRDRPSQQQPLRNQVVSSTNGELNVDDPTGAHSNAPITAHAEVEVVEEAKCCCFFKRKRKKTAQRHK
Assay [17] shares this target. The note with it: at 10 µM.
For assay [18], the target named is Casein kinase I isoform delta (Homo sapiens) (UniProt P48730). The note with it: at 1 µM.
Casein kinase I isoform delta (Homo sapiens), sequence (P48730 whole entry, looked up, canonical isoform): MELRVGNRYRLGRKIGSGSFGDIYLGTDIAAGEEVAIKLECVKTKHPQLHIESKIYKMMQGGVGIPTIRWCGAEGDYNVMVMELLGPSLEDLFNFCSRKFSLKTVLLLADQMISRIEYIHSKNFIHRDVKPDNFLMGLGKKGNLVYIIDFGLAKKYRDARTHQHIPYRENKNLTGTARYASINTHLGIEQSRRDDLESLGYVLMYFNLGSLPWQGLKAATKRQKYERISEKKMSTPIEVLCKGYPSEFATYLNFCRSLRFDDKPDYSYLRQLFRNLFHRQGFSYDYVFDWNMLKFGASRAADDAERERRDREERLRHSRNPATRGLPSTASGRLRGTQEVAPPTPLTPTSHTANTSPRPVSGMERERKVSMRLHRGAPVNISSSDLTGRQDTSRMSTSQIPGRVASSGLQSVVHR
Assay [19] has the same target. The note with it: at 10 µM.
The target in assay [20] is T3, CDK6/cyclin D3 (Homo sapiens). The note with it: at 10 µM.

T1 sequence (O96020 whole entry, looked up): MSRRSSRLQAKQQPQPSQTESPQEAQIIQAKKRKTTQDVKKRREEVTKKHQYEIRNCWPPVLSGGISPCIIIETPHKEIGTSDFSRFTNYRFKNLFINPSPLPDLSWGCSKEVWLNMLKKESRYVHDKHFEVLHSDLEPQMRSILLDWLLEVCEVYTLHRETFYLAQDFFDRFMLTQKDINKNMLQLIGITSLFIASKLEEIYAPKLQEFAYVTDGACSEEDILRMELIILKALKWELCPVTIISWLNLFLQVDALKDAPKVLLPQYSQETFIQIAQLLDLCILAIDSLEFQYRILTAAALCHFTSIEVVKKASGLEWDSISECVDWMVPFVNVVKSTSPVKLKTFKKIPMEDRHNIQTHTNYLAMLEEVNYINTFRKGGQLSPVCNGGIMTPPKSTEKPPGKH
T1 sequence (P24864 whole entry, looked up): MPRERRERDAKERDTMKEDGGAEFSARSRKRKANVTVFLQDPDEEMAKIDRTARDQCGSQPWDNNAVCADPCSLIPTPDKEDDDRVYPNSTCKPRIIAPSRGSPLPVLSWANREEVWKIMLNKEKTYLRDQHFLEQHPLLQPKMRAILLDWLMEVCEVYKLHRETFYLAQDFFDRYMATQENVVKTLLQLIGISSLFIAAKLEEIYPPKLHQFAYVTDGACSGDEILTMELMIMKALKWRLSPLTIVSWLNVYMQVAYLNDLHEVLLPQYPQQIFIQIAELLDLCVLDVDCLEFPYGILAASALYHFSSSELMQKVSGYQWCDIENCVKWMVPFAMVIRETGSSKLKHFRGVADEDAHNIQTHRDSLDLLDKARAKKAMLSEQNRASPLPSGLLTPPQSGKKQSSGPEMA
T1 sequence (Q00526 whole entry, looked up): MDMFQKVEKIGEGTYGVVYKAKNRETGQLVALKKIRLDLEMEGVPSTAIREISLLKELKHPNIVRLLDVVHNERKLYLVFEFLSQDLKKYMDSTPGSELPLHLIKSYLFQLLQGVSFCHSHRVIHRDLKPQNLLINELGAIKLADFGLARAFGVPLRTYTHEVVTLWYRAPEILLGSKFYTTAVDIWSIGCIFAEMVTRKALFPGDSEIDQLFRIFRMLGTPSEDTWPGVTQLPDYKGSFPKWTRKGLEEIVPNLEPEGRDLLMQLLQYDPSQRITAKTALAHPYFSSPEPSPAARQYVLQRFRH
Serine/threonine-protein kinase Chk2 (Homo sapiens), sequence (O96017 whole entry): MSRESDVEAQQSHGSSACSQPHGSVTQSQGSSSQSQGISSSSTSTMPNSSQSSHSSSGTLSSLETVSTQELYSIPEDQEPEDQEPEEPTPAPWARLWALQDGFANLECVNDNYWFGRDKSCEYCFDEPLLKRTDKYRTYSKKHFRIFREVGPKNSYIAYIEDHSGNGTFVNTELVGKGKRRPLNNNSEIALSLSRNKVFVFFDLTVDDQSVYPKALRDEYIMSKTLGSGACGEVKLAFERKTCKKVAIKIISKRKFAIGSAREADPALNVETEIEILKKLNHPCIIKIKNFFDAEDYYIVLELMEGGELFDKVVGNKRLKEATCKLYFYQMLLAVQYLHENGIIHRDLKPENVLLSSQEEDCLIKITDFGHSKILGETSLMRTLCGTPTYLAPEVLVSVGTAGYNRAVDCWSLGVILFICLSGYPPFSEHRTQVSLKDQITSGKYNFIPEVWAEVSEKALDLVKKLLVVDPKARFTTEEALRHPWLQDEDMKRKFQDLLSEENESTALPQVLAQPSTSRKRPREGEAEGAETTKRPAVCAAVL

Take `O=c1c2ccccc2[nH]c(=S)n1CCN1CCC(=C(c2ccc(F)cc2)c2ccc(F)cc2)CC1`: the residual activity came out at 114% in assay [1]; 86% in assay [2]; 97% in assay [3]; 89% in assay [4]; 108% in [5]; 97% in [6]. Moreover, the residual activity in [7] stood at 99%; in assay [8] it was 88%; in [9], 95%; in [10], 100%; in assay [11], 97%; in assay [12], 95%. Moreover, the residual activity was 104% in assay [13]; 93% in [14]; 85% in [15]; 82% in [16]; 78% in assay [17]; 80% in assay [18]. Besides, in assay [19], the residual activity worked out at 63%.
`CO[C@H]1[C@@H](OC)C[C@H](C)[C@@H](OC)C2=CC(=O)C=C(NC(=O)/C(C)=C/C=C/[C@H](OC)[C@@H](OC(N)=O)/C(C)=C/[C@@H]1C)C2=O`: the residual activity was 100% in assay [1]; 87% in assay [2]; 104% in [3]; 92% in [4]; 105% in assay [5]; 83% in [6]. The residual activity in assay [7] turned out to be 107%; in assay [20], 92%; in [9], 101%; in assay [10], 100%; in assay [11] it was 83%; in [12], 96%. The residual activity was found to be 87% in [13]; 91% in assay [14]; 89% in assay [15]; 91% in assay [16]; 94% in assay [17]; 90% in [18]. Also, the residual activity in assay [19] amounted to 81%.
Regarding `COc1cccc(-c2cc(=O)c3ccccc3o2)c1N`, the residual activity in assay [1] was found to be 90%; in assay [2], 84%; in assay [3], 102%; in assay [4], 99%; in [5] it was 112%; in [6], 89%. Besides, the residual activity in assay [7] came out at 102%; in assay [20], 100%; in assay [8] it was 103%; in [9] it was 89%; in assay [10] it was 104%; in assay [11], 108%. For the same compound, the residual activity in assay [12] turned out to be 104%; in assay [13], 90%; in assay [14], 85%; in assay [15] it was 72%; in assay [16], 95%; in assay [17] it was 88%. Moreover, the residual activity in [18] turned out to be 102%; in assay [19] it was 87%.
In the case of `c1ccc(-c2n[nH]cc2-c2ccnc3ccccc23)nc1`, the residual activity worked out at 83% in assay [1]; 79% in assay [2]; 83% in assay [3]; 63% in [4]; 98% in assay [8]; 95% in [9]. Moreover, the residual activity in assay [10] worked out at 103%; in [11] it was 67%; in assay [12], 89%; in assay [13] it was 91%; in [14], 90%; in [15] it was 88%. For the same compound, the residual activity in assay [16] turned out to be 89%; in [17], 47%; in [18], 25%; in assay [19], 2%.
On to `O=[N+]([O-])c1ccc(-c2nc(-c3ccc(F)cc3)c(-c3ccncc3)[nH]2)cc1`, for which the residual activity in assay [1] worked out at 91%; in assay [2], 85%; in assay [3], 95%; in assay [4] it was 94%; in [5], 108%; in assay [6], 98%. The residual activity in assay [7] amounted to 101%; in assay [20], 101%; in assay [8], 101%; in assay [9], 90%; in assay [10], 103%; in [11], 24%. Also, the residual activity in assay [12] is 102%; in [13], 92%; in assay [14], 97%; in [15], 84%; in assay [16], 75%; in [17] it was 88%. In addition, in assay [19], the residual activity was found to be 4%.
Regarding `O=c1cc(-c2cccc3c2Sc2ccccc2S3)oc(N2CCOCC2)c1`, the residual activity is 99% in [1]; 97% in assay [2]; 95% in assay [3]; 94% in [4]; 112% in assay [5]; 90% in assay [6]. Also, the residual activity in assay [7] is 101%; in [20] it was 85%; in assay [8], 121%; in [9], 80%; in assay [10] it was 100%; in [11], 89%. Besides, the residual activity was 97% in [12]; 94% in assay [13]; 106% in assay [14]; 87% in assay [15]; 101% in assay [16]; 43% in [17]. Also, the residual activity is 92% in [18] and 44% in [19].
As to `Nc1nc(Nc2ccc(S(N)(=O)=O)cc2)nn1C(=S)Nc1c(F)cccc1F`, the residual activity in assay [1] is -2%; in assay [2] it was 0%; in assay [3] it was -2%; in [4], -1%; in assay [5], -2%; in assay [6], -1%. Besides, the residual activity is 19% in assay [7]; 3% in [20]; 2% in assay [8]; -2% in assay [9]; 0% in assay [10]; -1% in assay [11]. Also, the residual activity in assay [12] was 0%; in [13], -1%; in assay [14], 4%; in assay [15], 0%; in assay [16] it was 4%; in [17] it was 1%. The residual activity in assay [18] stood at 59%; in assay [19], 16%.

The values are drawn from ChEMBL document CHEMBL2218924, “A broad activity screen in support of a chemogenomic map for kinase signalling research and drug discovery” (Biochem J, 2013).
